Several values for one entry are separate records, joined by “and”; a condition that tells them apart may be missing. Equal entries are not always repeated. Compounds without any hit were thinned out: in the full panel of roughly 83,000, 20% have a hit.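 Cells were grown in 96-well plates and exposed to the test compound at a single concentration for 48 hours; results are reported as percent growth, with values below 10 considered active.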 Activity calls are given as the source filed them.

The assay concerns HL-60(TB) leukemia. The assay can be described thus: NCI-60 one-dose screen, 48 h (100 = growth as untreated, 0 = no growth, -100 = all killed). The settings on record: 10 µM unless noted.
For `Nc1nc(-c2cc3ccccc3o2)cc(=O)c(=O)[nH]1`, the growth is 107% (inactive).
Next, `C[N+]1(CCCCC[N+]2(C)CCCC2)CCCC1`: 110% (inactive); `COCCNC(=O)c1ccc(-c2nc3ccc4[nH]ncc4c3c3c2CCCC3)cc1`: 11.4% (inactive).
Turning to `O=C1OC(c2ccc(-c3ccccc3)cc2)=C/C1=C/c1cccs1`, the growth was 75% (inactive).
Turning to `O=C(COc1cccc(/C=C2\COc3ccc(Cl)cc3C2=O)c1)c1ccc(Cl)cc1`, the growth was 52.7% (inactive).
To `O=C(Nc1cccc(-n2cc(-c3ccncc3)c(-c3ccc(O)c(Cl)c3)n2)c1)Nc1cccc(C(F)(F)F)c1` belongs -11.6% (active); to `NCCCNc1nc2ccccc2c2c(=O)c3cccc(F)c3sc12`, 13.9% (inactive); to `CCN1CCN(Cc2ccc(NC(=O)Nc3ccc(-n4ccc5c(NC(=O)c6ccccc6)nccc54)cc3)cc2C(F)(F)F)CC1`, 35.8% (inactive).
Next, `CCn1c(SCC(=O)c2ccc(Br)cc2)nnc1-c1ccncc1`: 103% (inactive); `CCCCCCCCCCCC[N+]1(CCCCCCCCCCCC)CCCC(C)C1` (centres undefined): -79.5% (active); `CCn1cc(C(=O)O)c(=O)c2cc(F)c(N3CCN(CC(=O)Nc4ccc(C(C)=O)cc4)CC3)cc21`: 95.7% (inactive).
Consider `CCOC(=O)c1c(SC)nn(-c2cc(=O)[nH]c3ccc(Br)cc23)c1N`, for which the growth was 103% (inactive).
Turning to `Cc1ccc2oc(=O)cc(-c3nc4ccc([N+](=O)[O-])cc4[nH]3)c2c1`, the growth was 53.1% (inactive).
To `CN1CCN(CCOc2ccc(-c3cnc4c(-c5ccccc5F)cnn4c3)cc2)CC1` belongs -30.2% (active).
`COc1ccc(-c2oncc2-c2cc(OC)c3c(c2)OCO3)cc1`: the growth is -6.72% (active).
Next, `CC(O)c1cnc(/C=C2\SC(=S)N(Cc3ccccc3)C2=O)s1` (centres undefined): 20.4% (inactive).
Regarding `CCN(CC)CCCC(C)N=c1cc(Nc2cc(=NC(C)CCCN(CC)CC)c3cc(OC)ccc3o2)oc2ccc(OC)cc12` (centres undefined), the growth was -65.3% (active).
Next, `COc1ccc2[nH]cc(-c3nc(-c4cn(C)c5c(Cl)nccc45)cs3)c2c1`: 30.5% (inactive).
To `COc1ccc(-c2csc(NC(=O)c3ccc(Cc4n[nH]c(=O)c5cccnc45)cc3)n2)cc1` belongs 104% (inactive).
To `CC1=CC(C)(C)NC(=S)N1c1ccc(Cl)cc1` belongs 94.7% (inactive) and 97.6% (inactive); to `N=C1C(c2nc(-c3ccc(Br)cc3)cs2)=C(O)CN1CC1CCCO1` (centres undefined), 98.3% (inactive).
`CC1=CCC2CC1C2(C)C` (centres undefined): the growth is 105% (inactive) and 92.9% (inactive).
Consider `N#CC1=C(Nc2ccccc2Cl)SC(c2ccccc2O)NC1=O` (centres undefined), for which the growth is 93.1% (inactive).
As to `CC(C)N1CCN(Cc2ccc3c(NNC(=O)c4ccccc4)nc4cc(F)ccc4n23)CC1`, the growth was 8.42% (active).
In the case of `O=C1/C(=C/c2ccc(F)cc2)COc2ccc(O)cc21`, the growth was 19.1% (inactive).
As for `COc1ccc(C(C)=O)cc1S(=O)(=O)Nc1c(N)nc(SC)[nH]c1=O`, the growth is 96.8% (inactive).
Next, `C=CC(=O)N1CCC[C@H](n2c(=O)n(-c3ccc(Oc4ccccc4)cc3)c3c(N)ncnc32)C1`: 92.4% (inactive); `O=S(=O)(O)c1ccc(Cl)c(Cl)c1`: 106% (inactive); `COc1ccc(-c2nc3ccccn3c2/C=C/C(=O)c2cc(OC)c(OC)c(OC)c2)cc1`: 49.9% (inactive).
In the case of `CC(C)Cc1ccc(C(C)C(=O)NCc2c[nH]c3ccc(Cl)cc23)cc1` (centres undefined), the growth was 87.6% (inactive).
Next, `CC12CCC(C(=O)CC1=O)C2(C)C` (centres undefined): 71.5% (inactive) and 93.6% (inactive); `O=C(NCCCl)c1cc(Cl)cc(Cl)c1`: 95.5% (inactive); `Cc1c(-n2nnc(-c3nc4ccccc4s3)c2N)c(=O)n(-c2ccccc2)n1C`: 99.2% (inactive).
To `NC(N)=N/N=C/c1ccc(-c2ccc(-c3ccc(Cl)cn3)s2)cc1` belongs 97.8% (inactive).
Next, `C=C(C)[C@@H]1CC[C@]2(C(=O)O)CC[C@]3(C)[C@H](CC[C@@H]4[C@@]5(C)C/C(=C/c6ccc(OC)cc6)C(=O)C(C)(C)[C@@H]5CC[C@]43C)[C@@H]12`: 2.12% (active); `[2H]c1nc(Nc2ncc3cc(C(=O)N(C)C)n(C4CCCC4)c3n2)c([2H])c([2H])c1N1C([2H])([2H])C([2H])([2H])NC([2H])([2H])C1([2H])[2H]`: 14.6% (inactive); `N#Cc1ccc(/C=C/C(=O)c2ccccc2)cc1`: -15.6% (active) and 17.7% (inactive).
For `O=C(NNc1ccccc1)c1ccccc1`, the growth was 7.78% (active) and -1.5% (active).
Next, `COc1cc(C(=O)c2ccccc2C(=O)O)c(OC)c2c1CCCC2`: 36.8% (inactive) and 97.1% (inactive).

Values taken from PubChem BioAssay (NCI).
